Assay results: the supplement of paper PMC10849652
Of roughly 7,900 targets only a part is listed; those with a hit were picked by preference. About 0.6% of all pairs of compound and target were hits.

These targets were tested with c1cn2cc(-c3ccc4cn[nH]c4c3)nc(Nc3ccc(N4CCOCC4)cc3)c2n1 [entospletinib] (assay: log2 fold change, soluble protein after heating vs DMSO (PISA); higher = thermal stabilisation; K562 cells, 10 uM, 30 min; active = over 0.2 and 3.5 SD of the protein, either way, in both replicates (recomputed)).
Outline: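 Values are thermal stability changes relative to control samples and are taken from duplicates. They are stated as log2 fold changes. Before quantification by TMTpro 16plex LC-MS/MS with equalised channel sums, K562 cells at 2×10^6 cells/mL were treated with 10 μM compound for 30 min, heated in aliquots for 3 min across 48°C-58°C, pooled, extracted in PBS with 0.5% NP-40 at 4°C, and centrifuged at 21,000xg for 90 min to give the soluble supernatant.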

UniProt Q96G46, sequence (Q96G46 whole entry, looked up): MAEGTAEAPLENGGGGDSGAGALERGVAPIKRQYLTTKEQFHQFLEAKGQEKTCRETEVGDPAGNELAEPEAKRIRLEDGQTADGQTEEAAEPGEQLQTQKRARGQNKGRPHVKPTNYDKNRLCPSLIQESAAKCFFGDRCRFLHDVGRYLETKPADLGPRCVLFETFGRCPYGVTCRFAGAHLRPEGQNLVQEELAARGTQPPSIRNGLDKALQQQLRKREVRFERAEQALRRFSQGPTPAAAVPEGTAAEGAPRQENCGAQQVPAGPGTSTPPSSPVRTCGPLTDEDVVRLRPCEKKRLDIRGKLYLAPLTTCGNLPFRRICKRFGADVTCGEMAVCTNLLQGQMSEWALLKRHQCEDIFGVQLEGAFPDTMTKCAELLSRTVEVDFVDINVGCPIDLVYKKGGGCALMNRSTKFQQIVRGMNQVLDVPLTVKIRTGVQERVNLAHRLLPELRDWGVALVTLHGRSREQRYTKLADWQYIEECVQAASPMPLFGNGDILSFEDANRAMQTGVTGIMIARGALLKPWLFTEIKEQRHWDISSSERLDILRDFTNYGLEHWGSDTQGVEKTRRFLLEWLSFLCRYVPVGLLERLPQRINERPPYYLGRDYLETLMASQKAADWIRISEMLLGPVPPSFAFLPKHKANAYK
UniProt Q6P3W2, sequence (Q6P3W2 whole entry, looked up): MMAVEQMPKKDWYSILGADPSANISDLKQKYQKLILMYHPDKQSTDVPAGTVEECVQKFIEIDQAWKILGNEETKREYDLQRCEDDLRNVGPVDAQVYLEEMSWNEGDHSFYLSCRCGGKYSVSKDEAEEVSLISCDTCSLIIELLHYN
UniProt Q8WYA6, sequence (Q8WYA6 whole entry, looked up): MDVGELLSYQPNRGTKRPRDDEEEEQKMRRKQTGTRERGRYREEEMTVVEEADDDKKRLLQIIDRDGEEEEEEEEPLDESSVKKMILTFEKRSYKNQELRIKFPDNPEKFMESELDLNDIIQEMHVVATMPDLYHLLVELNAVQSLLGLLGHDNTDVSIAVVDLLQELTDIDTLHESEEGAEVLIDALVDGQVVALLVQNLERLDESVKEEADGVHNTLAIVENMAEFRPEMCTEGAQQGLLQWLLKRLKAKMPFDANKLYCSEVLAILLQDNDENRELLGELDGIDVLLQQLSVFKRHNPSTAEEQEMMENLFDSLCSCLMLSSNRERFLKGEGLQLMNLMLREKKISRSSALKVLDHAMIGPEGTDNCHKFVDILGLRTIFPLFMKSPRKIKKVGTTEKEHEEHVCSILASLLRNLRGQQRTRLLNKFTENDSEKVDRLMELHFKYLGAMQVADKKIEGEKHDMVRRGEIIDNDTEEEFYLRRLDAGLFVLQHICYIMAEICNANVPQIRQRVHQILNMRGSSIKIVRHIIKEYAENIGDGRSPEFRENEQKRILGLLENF
UniProt Q9NQZ7, sequence (Q9NQZ7 whole entry, looked up): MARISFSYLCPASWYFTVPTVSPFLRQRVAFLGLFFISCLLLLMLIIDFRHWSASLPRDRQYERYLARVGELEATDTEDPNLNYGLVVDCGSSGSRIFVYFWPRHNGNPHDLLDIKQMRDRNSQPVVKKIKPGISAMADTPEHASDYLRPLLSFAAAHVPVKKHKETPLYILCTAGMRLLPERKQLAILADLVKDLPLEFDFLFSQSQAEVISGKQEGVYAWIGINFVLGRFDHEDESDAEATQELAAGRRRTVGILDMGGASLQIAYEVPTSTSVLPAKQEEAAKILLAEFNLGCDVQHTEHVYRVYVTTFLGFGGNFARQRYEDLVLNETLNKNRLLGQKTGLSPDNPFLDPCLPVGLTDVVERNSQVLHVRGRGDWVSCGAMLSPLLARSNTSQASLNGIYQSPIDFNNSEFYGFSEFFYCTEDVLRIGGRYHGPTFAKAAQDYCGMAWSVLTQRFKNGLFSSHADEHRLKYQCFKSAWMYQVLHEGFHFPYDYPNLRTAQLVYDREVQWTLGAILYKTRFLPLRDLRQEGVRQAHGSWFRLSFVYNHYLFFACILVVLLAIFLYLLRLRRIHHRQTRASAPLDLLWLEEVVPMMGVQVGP
UniProt P25685, sequence (P25685 whole entry, looked up): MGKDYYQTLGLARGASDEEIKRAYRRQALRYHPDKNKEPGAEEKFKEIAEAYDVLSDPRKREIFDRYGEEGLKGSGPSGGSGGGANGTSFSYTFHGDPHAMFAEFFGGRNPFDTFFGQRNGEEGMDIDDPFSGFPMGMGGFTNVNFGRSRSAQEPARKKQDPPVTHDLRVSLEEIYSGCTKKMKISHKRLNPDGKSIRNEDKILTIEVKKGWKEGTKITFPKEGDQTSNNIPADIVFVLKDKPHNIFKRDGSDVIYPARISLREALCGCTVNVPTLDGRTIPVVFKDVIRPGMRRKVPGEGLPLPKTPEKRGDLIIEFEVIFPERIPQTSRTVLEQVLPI
UniProt Q6UX04, sequence (Q6UX04 whole entry, looked up): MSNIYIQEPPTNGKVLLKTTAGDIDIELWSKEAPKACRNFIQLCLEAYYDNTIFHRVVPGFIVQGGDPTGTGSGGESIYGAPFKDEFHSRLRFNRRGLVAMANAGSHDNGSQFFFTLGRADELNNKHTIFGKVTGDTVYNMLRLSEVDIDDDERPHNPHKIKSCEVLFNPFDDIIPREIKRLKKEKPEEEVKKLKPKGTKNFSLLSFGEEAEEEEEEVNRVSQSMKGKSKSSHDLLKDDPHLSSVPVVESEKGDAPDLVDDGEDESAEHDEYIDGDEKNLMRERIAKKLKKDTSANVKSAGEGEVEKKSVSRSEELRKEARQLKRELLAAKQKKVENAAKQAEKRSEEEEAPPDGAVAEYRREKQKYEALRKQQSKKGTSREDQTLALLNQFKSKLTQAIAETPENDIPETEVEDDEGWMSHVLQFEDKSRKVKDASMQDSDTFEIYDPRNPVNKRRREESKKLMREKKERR
UniProt P25774, sequence (P25774 whole entry, looked up): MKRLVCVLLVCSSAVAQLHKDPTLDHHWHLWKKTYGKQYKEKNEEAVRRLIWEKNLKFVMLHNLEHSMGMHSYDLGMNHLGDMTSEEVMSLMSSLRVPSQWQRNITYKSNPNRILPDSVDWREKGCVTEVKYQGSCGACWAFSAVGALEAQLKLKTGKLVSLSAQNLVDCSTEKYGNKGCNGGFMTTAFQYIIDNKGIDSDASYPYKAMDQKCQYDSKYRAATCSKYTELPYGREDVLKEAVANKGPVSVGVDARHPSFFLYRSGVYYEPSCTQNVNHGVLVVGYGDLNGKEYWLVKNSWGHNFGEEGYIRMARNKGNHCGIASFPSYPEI
UniProt Q7L014, sequence (Q7L014 whole entry, looked up): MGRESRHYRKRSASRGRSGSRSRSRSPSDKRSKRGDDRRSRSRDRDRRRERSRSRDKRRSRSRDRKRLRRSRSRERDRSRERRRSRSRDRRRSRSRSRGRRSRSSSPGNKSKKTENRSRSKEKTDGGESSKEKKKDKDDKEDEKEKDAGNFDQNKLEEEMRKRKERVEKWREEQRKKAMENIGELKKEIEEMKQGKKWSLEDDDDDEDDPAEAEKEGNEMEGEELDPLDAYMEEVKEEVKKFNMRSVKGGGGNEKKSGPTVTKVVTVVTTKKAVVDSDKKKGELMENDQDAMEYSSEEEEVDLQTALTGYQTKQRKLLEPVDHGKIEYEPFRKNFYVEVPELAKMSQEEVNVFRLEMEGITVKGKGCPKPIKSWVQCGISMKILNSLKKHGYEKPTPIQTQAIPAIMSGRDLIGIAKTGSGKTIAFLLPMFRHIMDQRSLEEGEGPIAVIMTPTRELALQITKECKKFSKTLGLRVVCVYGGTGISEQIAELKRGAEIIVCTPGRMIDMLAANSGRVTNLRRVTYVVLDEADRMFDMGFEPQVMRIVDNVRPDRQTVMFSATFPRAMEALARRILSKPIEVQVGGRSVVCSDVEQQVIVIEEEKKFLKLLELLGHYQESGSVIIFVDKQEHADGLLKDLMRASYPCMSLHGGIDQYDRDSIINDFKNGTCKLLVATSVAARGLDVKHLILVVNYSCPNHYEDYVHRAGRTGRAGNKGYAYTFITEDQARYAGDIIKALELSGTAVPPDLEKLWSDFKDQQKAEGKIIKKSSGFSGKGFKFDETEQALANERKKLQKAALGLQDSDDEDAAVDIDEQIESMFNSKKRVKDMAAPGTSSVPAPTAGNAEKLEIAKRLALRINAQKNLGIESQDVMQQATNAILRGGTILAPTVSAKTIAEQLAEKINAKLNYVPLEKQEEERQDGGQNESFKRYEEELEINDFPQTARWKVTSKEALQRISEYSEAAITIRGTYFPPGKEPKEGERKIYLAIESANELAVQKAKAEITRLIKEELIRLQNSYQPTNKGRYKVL
UniProt O60911, sequence (O60911 whole entry, looked up): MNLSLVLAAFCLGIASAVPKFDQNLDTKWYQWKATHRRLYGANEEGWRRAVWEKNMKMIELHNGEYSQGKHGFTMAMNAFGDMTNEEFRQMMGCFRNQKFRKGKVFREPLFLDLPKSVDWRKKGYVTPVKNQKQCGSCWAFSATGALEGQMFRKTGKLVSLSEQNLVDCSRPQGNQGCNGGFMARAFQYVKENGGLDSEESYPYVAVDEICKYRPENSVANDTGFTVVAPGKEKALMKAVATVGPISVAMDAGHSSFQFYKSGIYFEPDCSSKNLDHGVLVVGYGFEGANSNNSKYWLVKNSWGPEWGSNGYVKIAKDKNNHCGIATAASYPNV
UniProt P60842, sequence (P60842 whole entry, looked up): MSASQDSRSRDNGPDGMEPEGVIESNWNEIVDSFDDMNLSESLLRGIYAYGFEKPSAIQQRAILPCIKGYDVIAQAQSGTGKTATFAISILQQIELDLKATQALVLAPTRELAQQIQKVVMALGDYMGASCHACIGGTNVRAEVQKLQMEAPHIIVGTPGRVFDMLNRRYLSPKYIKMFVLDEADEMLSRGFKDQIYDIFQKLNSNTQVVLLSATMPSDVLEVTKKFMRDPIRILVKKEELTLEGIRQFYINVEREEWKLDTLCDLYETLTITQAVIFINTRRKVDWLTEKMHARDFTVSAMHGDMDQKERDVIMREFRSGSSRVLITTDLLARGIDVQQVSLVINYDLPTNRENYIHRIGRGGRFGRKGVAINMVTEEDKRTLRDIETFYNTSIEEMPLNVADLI

log2 fold change, inactive:
DYRK1A isoform 2 (UniProt Q13627) 0.003
DYNC1LI2 (UniProt O43237) -0.005
DOLPP1 (UniProt Q86YN1) 0.055
EXTL2 (UniProt Q9UBQ6) 0.03
DIAPH1 (UniProt O60610) 0.1
DCUN1D1 (UniProt Q96GG9) -0.023
CUTA isoform 2 (UniProt O60888) -0.027
DNAJC24 (UniProt Q6P3W2) 0.186
FAAP100 (UniProt Q0VG06) 0.003
DDX46 (UniProt Q7L014) -0.043
CTSS (UniProt P25774) 0.07
CTSV (UniProt O60911) 0.013
CWC27 (UniProt Q6UX04) -0.019
FAM117A (UniProt Q9C073) 0.067
DDOST (UniProt P39656) -0.014
DNAJB1 (UniProt P25685) -0.085
DCTPP1 (UniProt Q9H773) -0.008
EXOC5 (UniProt O00471) 0.002
CTNNBL1 (UniProt Q8WYA6) 0.069
EIF4G3 isoform 3 (UniProt O43432) 0.118
CTSA (UniProt P10619) 0.041
ELOVL1 (UniProt Q9BW60) -0.007
EIF4A1 (UniProt P60842) -0.083
DDX39A (UniProt O00148) 0.022
ESS2 (UniProt Q96DF8) 0.118
EXOC2 (UniProt Q96KP1) -0.005
ECPAS (UniProt Q5VYK3) -0.025
DTNBP1 (UniProt Q96EV8) 0.004
FAM50A (UniProt Q14320) -0.006
DUS3L (UniProt Q96G46) -0.086
ENTPD7 (UniProt Q9NQZ7) 0.096
EEA1 (UniProt Q15075) -0.005
DNAH5 (UniProt Q8TE73) -0.039
DBN1 isoform 3 (UniProt Q16643) -0.038
